Laboratory results: PubChem BioAssay (NCI)
Compounds without any hit were thinned out: in the full panel of roughly 83,000, 20% have a hit.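 Results are percent growth after 48 hours of single-concentration exposure. 100 means growth as in untreated cells, lower positive values show inhibition; negative values down to -100 show cell death.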 The source made the active and inactive calls. How the source made its calls: active means growth percent below 10; inactive means the rest.

What follows are compounds tested on IGROV1 ovarian (assay: NCI-60 one-dose screen, 48 h (100 = growth as untreated, 0 = no growth, -100 = all killed)). Conditions: 10 µM.

| Structure (SMILES) | growth |
| --- | --- |
| O=C(Nc1ccc(OS(=O)(=O)c2ccccc2)cc1)C1CCCCC1 | 106% (inactive) |
| S=c1cnc2ccccc2[nH]1 | 97.2% (inactive) |
| COc1cc(-c2nn(-c3cccc(NC(=O)NCCNC(=O)c4cccc(C(F)(F)F)c4)c3)cc2-c2ccncc2)ccc1Cl | 57.3% (inactive) |
| C[C@@H](O)[C@H]1C(=O)N2C(C(=O)O)=C(SCCN=CN)C[C@H]12 | -5.16% (active) |
| CC[C@@H](C(=O)[C@@H](C)[C@@H](O)[C@H](C)[C@@H]1O[C@@H]([C@@H](CC)C(=O)O)CC[C@@H]1C)C1O[C@]2(C=CC(=O)[C@]3(CC[C@@](C)([C@H]4CC[C@](O)(CC)[C@H](C)O4)O3)O2)[C@H](C)C[C@@H]1C (stereo partly drawn) | 48.4% (inactive) |
| CCC(c1ccc(OC)cc1)C(CC)c1ccc(O)c(CN2CCN(C)CC2)c1 (stereo not drawn) | 68.5% (inactive) |
| COc1ccc(C(=O)N2C=Cc3ccccc3C2C#N)cc1 (stereo not drawn) | 114% (inactive) |
| Cc1cc(SC#N)cc(C(C)(C)C)c1O | 100% (inactive) |
| COc1ccc(-c2n[nH]nc2-c2cc(OC)c3c(c2OC)OCO3)cc1 | 45.3% (inactive) |
| CN1C(C(=O)Nc2ccccn2)=C(O)c2sc(Cl)cc2S1(=O)=O | 99.6% (inactive) |
| Clc1ccc2c(c1)C(N1CCNCC1)=Nc1ccccc1O2 | 48.1% (inactive) |
| CC(C)(C)c1ccc(S(=O)(=O)N[C@H]2CC[C@H]3[C@@H]4CCc5cc(O)c([N+](=O)[O-])cc5[C@H]4CC[C@]23C)cc1 | 78.1% (inactive) |
| COc1cc(-c2csc(NC(=O)Nc3ccc(Cl)c(C(F)(F)F)c3)n2)cc(OC)c1OC | 25.2% (inactive) |
